Among the data in PubChem BioAssay are insulin secretion stimulation and viability decrease values, retold here.

Activity calls are given as the source filed them.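 The calls were made as follows, unless noted: active = compound raises insulin release from rat beta cells at 5 mM glucose, no numeric limit stated; inactive = the rest.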

A short description of one assay: stimulators of insulin release from INS-1E, primary screen, cell-based, 5 mM glucose, NPC library (AID 1117329). Also: reference of the scale not given here. The following applies: rat INS-1E insulin secretion, at 10 µM, hits give high values.
`Cc1cccc(C)c1OCC(C)N` (stereo unspecified): the insulin secretion stimulation was 4.3% (inactive).
For the compound `COc1ccc(C2CNC(=O)C2)cc1OC1CCCC1` (stereo unspecified), the insulin secretion stimulation was 0.8% (inactive).
As for `CNS(=O)(=O)Cc1ccc2[nH]cc(CCN(C)C)c2c1`, the insulin secretion stimulation is 0.3% (inactive).
With `Nc1nc(F)nc2c1ncn2[C@@H]1O[C@H](CO)[C@@H](O)[C@@H]1O`, the insulin secretion stimulation is -0.6% (inactive).
The same measure, in the same setting: as for `CCCCN(CCCC)CCC(O)c1cc2c(Cl)cc(Cl)cc2c2cc(C(F)(F)F)ccc12` (stereo unspecified), the figure is 0.4% (inactive); as for `CCN1CC(CCN2CCOCC2)C(c2ccccc2)(c2ccccc2)C1=O` (stereo unspecified), 0.3% (inactive).
The same measure, in the same setting: as for `OCc1cccnc1`, the figure is -1.9% (inactive).
Same read-out and setting: the value for `Cc1ccsc1C(=CCCN1CCC[C@@H](C(=O)O)C1)c1sccc1C` was 0.1% (inactive); that for `NS(=O)(=O)Cc1noc2ccccc12` was -1.7% (inactive).
For `CCN(CC)CC1CCCCN1CC(=O)N1c2ccccc2C(=O)Nc2cccnc21` (stereo unspecified), the insulin secretion stimulation is 4% (inactive).
As to `CN(C)CCCSc1ccccc1NC(=O)/C=C/c1ccccc1`, the insulin secretion stimulation was 9.9% (inactive).
Same read-out and setting: the value for `CCc1oc2ccccc2c1C(=O)c1cc(Br)c(O)c(Br)c1` was 4.6% (inactive).
Still for that read-out and setting: as for `Cc1c[nH]c2ccccc12`, the figure is -2.3% (inactive); as for `O=NN(CCCl)C(=O)NC1CCCCC1`, -0.3% (inactive).
Same read-out and setting: the value for `CCCN1CCCC[C@H]1C(=O)Nc1c(C)cccc1C` was 31% (active); that for `CCCc1c(OCCCCc2nn[nH]n2)ccc(C(C)=O)c1O` was -0.7% (inactive); that for `CCOC(=O)[C@H](CCc1ccccc1)N[C@@H](C)C(=O)N1[C@H](C(=O)O)C[C@@H]2CCC[C@@H]21` was 1.25% (inactive).
In the case of `CN1CCN(c2c(F)cc3c(=O)c(C(=O)O)cn4c3c2SCC4)CC1`, the insulin secretion stimulation was 0.05% (inactive).
For `CN(CCCN1c2ccccc2CCc2ccccc21)CC(=O)c1ccc(Cl)cc1`, the insulin secretion stimulation was 10.9% (inactive).
As to `CNCCCCOc1ccccc1Cc1ccccc1`, the insulin secretion stimulation was 19.5% (inactive).
The same measure, in the same setting: the value for `CCC1=C(C)CN(C(=O)NCCc2ccc(S(=O)(=O)NC(=O)NC3CCC(C)CC3)cc2)C1=O` (stereo unspecified) was 29.4% (active); that for `Cc1cnc(NC(=O)C2=C(O)c3ccccc3S(=O)(=O)N2C)s1` was -1% (inactive); that for `CCOC(=O)OC(C)OC1=C(C(=O)Nc2ccccn2)N(C)S(=O)(=O)c2ccccc21` (stereo unspecified) was 0.55% (inactive).
On the same count and under the same terms, as for `CCOC(=O)c1ncn2c1CN(C)C(=O)c1cc(F)ccc1-2`, the figure is 1.6% (inactive).
Still for that read-out and setting: as for `CC(=O)OCC(=O)NCCCOc1cccc(CN2CCCCC2)c1`, the figure is -0.7% (inactive); as for `CC(C)NCC(O)COc1ccc(CCOCC2CC2)cc1` (stereo unspecified), -1.4% (inactive); as for `CN1[C@@H]2CC[C@H]1CC(OC(=O)c1c[nH]c3ccccc13)C2` (stereo partly specified), 13.7% (inactive).
In the case of `Nc1nc2c(ncn2CCC(CO)CO)c(=O)[nH]1`, the insulin secretion stimulation was -2.4% (inactive).
The same measure, in the same setting: as for `C/C=C1\[C@H]2C=C(C)C[C@]1(N)c1ccc(=O)[nH]c1C2`, the figure is 1.5% (inactive).
The same measure, in the same setting: as for `CNNCc1ccc(C(=O)NC(C)C)cc1`, the figure is 0.5% (inactive); as for `CC(C)(O)c1ccccc1CC[C@@H](SCC1(CC(=O)O)CC1)c1cccc(/C=C/c2ccc3ccc(Cl)cc3n2)c1`, 1.4% (inactive); as for `CC[N+](C)(CC)CCOC(=O)C(O)(c1ccccc1)C1CCCCC1` (stereo unspecified), -1.5% (inactive).
`CC1(C)O[C@@H]2C[C@H]3[C@@H]4C[C@H](F)C5=CC(=O)C=C[C@]5(C)[C@@]4(F)[C@@H](O)C[C@]3(C)[C@]2(C(=O)CO)O1`: the insulin secretion stimulation was 0.7% (inactive).
The same measure, in the same setting: the value for `CNCC(O)c1ccc(O)c(O)c1` (stereo unspecified) was 5.7% (inactive).
The same measure, in the same setting: as for `CC(C)(C)NC(=O)[C@@H]1CN(Cc2cccnc2)CCN1C[C@@H](O)C[C@@H](Cc1ccccc1)C(=O)N[C@H]1c2ccccc2C[C@H]1O`, the figure is 6.7% (inactive); as for `Oc1cccc2[nH]ccc12`, 4.05% (inactive); as for `COc1cc2c(cc1OC)C(=O)C(CC1CCN(Cc3ccccc3)CC1)C2` (stereo unspecified), 1.25% (inactive).
Turning to `CCN(CC)CCNC(=O)c1cc(Cl)c(N)cc1OC`, the insulin secretion stimulation is 3.1% (inactive).

Another assay can be described thus: growth inhibition of GSK3B-pretreated HCT116 cells – cell-based, CellTiter-Glo, 0.2 to 20 µM (AID 1117336;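 active = compounds lowering colon cancer cell viability after pretreatment blocking the GSK3B kinase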). The following applies: HCT116 viability after GSK3B inhibitor, at 20 µM, hits give high values. (In general: In ATP-based viability assays light output follows the ATP content of the culture.)
For the compound `Cc1cccc(C)c1OCC(C)N` (stereo unspecified), the viability decrease is 3.4% (inactive).
On the same count and under the same terms, as for `COc1ccc(C2CNC(=O)C2)cc1OC1CCCC1` (stereo unspecified), the figure is 23.9% (inactive).
Same read-out and setting: as for `CNS(=O)(=O)Cc1ccc2[nH]cc(CCN(C)C)c2c1`, the figure is -2.3% (inactive).
Turning to `Nc1nc(F)nc2c1ncn2[C@@H]1O[C@H](CO)[C@@H](O)[C@@H]1O`, the viability decrease is 12.6% (active).
The same measure, in the same setting: as for `CCCCN(CCCC)CCC(O)c1cc2c(Cl)cc(Cl)cc2c2cc(C(F)(F)F)ccc12` (stereo unspecified), the figure is 99.2% (active); as for `CCN1CC(CCN2CCOCC2)C(c2ccccc2)(c2ccccc2)C1=O` (stereo unspecified), 11.2% (inactive).
The same measure, in the same setting: as for `OCc1cccnc1`, the figure is -11.1% (inactive).
On the same count and under the same terms, as for `Cc1ccsc1C(=CCCN1CCC[C@@H](C(=O)O)C1)c1sccc1C`, the figure is -15.1% (inactive); as for `NS(=O)(=O)Cc1noc2ccccc12`, -1.75% (inactive); as for `CCN(CC)CC1CCCCN1CC(=O)N1c2ccccc2C(=O)Nc2cccnc21` (stereo unspecified), -12.6% (inactive).
Take `CN(C)CCCSc1ccccc1NC(=O)/C=C/c1ccccc1`: the viability decrease was -78.5% (inactive).
For `CCc1oc2ccccc2c1C(=O)c1cc(Br)c(O)c(Br)c1`, the viability decrease was 116% (active).
Still for that read-out and setting: as for `Cc1c[nH]c2ccccc12`, the figure is 3.8% (inactive); as for `O=NN(CCCl)C(=O)NC1CCCCC1`, 11.8% (inactive); as for `CCCN1CCCC[C@H]1C(=O)Nc1c(C)cccc1C`, -8% (inactive).
Turning to `CCCc1c(OCCCCc2nn[nH]n2)ccc(C(C)=O)c1O`, the viability decrease was 49.9% (inactive).
With `CCOC(=O)[C@H](CCc1ccccc1)N[C@@H](C)C(=O)N1[C@H](C(=O)O)C[C@@H]2CCC[C@@H]21`, the viability decrease was 13.8% (inactive).
On the same count and under the same terms, the value for `CN1CCN(c2c(F)cc3c(=O)c(C(=O)O)cn4c3c2SCC4)CC1` was 19.8% (inactive); that for `CN(CCCN1c2ccccc2CCc2ccccc21)CC(=O)c1ccc(Cl)cc1` was 6.7% (inactive).
Same read-out and setting: as for `CNCCCCOc1ccccc1Cc1ccccc1`, the figure is 82.8% (active); as for `CCC1=C(C)CN(C(=O)NCCc2ccc(S(=O)(=O)NC(=O)NC3CCC(C)CC3)cc2)C1=O` (stereo unspecified), 34.1% (inactive).
Still for that read-out and setting: the value for `Cc1cnc(NC(=O)C2=C(O)c3ccccc3S(=O)(=O)N2C)s1` was -14.6% (inactive); that for `CCOC(=O)OC(C)OC1=C(C(=O)Nc2ccccn2)N(C)S(=O)(=O)c2ccccc21` (stereo unspecified) was 5.8% (inactive).
Turning to `CCOC(=O)c1ncn2c1CN(C)C(=O)c1cc(F)ccc1-2`, the viability decrease is -39.4% (inactive).
The same measure, in the same setting: the value for `CC(=O)OCC(=O)NCCCOc1cccc(CN2CCCCC2)c1` was -69.8% (inactive).
Same read-out and setting: as for `CC(C)NCC(O)COc1ccc(CCOCC2CC2)cc1` (stereo unspecified), the figure is -6.1% (inactive).
Still for that read-out and setting: the value for `CN1[C@@H]2CC[C@H]1CC(OC(=O)c1c[nH]c3ccccc13)C2` (stereo partly specified) was 24.6% (inactive); that for `Nc1nc2c(ncn2CCC(CO)CO)c(=O)[nH]1` was 0.03% (inactive); that for `C/C=C1\[C@H]2C=C(C)C[C@]1(N)c1ccc(=O)[nH]c1C2` was 10.5% (inactive).
In the case of `CNNCc1ccc(C(=O)NC(C)C)cc1`, the viability decrease is -8.6% (inactive).
For the compound `CC(C)(O)c1ccccc1CC[C@@H](SCC1(CC(=O)O)CC1)c1cccc(/C=C/c2ccc3ccc(Cl)cc3n2)c1`, the viability decrease was 111% (active).
Same read-out and setting: as for `CC[N+](C)(CC)CCOC(=O)C(O)(c1ccccc1)C1CCCCC1` (stereo unspecified), the figure is -16.6% (inactive); as for `CC1(C)O[C@@H]2C[C@H]3[C@@H]4C[C@H](F)C5=CC(=O)C=C[C@]5(C)[C@@]4(F)[C@@H](O)C[C@]3(C)[C@]2(C(=O)CO)O1`, -12.2% (inactive); as for `CNCC(O)c1ccc(O)c(O)c1` (stereo unspecified), 58.5% (active).
As to `CC(C)(C)NC(=O)[C@@H]1CN(Cc2cccnc2)CCN1C[C@@H](O)C[C@@H](Cc1ccccc1)C(=O)N[C@H]1c2ccccc2C[C@H]1O`, the viability decrease is -0.8% (inactive).
Turning to `Oc1cccc2[nH]ccc12`, the viability decrease was 41.8% (inactive).
Same read-out and setting: as for `COc1cc2c(cc1OC)C(=O)C(CC1CCN(Cc3ccccc3)CC1)C2` (stereo unspecified), the figure is 22.6% (inactive).
The same measure, in the same setting: as for `CCN(CC)CCNC(=O)c1cc(Cl)c(N)cc1OC`, the figure is -11.3% (inactive).
